Laboratory results reported in the supplement of paper PMC11732987, “Enantioselective OTUD7B fragment discovery through chemoproteomics screening and high-throughput optimisation” (Communications Chemistry, 2025).

Columns and labels:
Assay in all cases: log2 ratio of Biotin-Ahx-Ub-VS probe labelling (fragment/DMSO); higher = less target engagement (more negative = stronger competition), active = hit call of the paper (q ≤ 0.05, log2 ratio ≤ -1)
Settings in all cases: compound concentration: 200 uM; treatment time: 3 h
USP34 = USP34 (UniProt Q70CQ2)
Chain of USP34 (Q70CQ2 whole entry, the tested form may be a part): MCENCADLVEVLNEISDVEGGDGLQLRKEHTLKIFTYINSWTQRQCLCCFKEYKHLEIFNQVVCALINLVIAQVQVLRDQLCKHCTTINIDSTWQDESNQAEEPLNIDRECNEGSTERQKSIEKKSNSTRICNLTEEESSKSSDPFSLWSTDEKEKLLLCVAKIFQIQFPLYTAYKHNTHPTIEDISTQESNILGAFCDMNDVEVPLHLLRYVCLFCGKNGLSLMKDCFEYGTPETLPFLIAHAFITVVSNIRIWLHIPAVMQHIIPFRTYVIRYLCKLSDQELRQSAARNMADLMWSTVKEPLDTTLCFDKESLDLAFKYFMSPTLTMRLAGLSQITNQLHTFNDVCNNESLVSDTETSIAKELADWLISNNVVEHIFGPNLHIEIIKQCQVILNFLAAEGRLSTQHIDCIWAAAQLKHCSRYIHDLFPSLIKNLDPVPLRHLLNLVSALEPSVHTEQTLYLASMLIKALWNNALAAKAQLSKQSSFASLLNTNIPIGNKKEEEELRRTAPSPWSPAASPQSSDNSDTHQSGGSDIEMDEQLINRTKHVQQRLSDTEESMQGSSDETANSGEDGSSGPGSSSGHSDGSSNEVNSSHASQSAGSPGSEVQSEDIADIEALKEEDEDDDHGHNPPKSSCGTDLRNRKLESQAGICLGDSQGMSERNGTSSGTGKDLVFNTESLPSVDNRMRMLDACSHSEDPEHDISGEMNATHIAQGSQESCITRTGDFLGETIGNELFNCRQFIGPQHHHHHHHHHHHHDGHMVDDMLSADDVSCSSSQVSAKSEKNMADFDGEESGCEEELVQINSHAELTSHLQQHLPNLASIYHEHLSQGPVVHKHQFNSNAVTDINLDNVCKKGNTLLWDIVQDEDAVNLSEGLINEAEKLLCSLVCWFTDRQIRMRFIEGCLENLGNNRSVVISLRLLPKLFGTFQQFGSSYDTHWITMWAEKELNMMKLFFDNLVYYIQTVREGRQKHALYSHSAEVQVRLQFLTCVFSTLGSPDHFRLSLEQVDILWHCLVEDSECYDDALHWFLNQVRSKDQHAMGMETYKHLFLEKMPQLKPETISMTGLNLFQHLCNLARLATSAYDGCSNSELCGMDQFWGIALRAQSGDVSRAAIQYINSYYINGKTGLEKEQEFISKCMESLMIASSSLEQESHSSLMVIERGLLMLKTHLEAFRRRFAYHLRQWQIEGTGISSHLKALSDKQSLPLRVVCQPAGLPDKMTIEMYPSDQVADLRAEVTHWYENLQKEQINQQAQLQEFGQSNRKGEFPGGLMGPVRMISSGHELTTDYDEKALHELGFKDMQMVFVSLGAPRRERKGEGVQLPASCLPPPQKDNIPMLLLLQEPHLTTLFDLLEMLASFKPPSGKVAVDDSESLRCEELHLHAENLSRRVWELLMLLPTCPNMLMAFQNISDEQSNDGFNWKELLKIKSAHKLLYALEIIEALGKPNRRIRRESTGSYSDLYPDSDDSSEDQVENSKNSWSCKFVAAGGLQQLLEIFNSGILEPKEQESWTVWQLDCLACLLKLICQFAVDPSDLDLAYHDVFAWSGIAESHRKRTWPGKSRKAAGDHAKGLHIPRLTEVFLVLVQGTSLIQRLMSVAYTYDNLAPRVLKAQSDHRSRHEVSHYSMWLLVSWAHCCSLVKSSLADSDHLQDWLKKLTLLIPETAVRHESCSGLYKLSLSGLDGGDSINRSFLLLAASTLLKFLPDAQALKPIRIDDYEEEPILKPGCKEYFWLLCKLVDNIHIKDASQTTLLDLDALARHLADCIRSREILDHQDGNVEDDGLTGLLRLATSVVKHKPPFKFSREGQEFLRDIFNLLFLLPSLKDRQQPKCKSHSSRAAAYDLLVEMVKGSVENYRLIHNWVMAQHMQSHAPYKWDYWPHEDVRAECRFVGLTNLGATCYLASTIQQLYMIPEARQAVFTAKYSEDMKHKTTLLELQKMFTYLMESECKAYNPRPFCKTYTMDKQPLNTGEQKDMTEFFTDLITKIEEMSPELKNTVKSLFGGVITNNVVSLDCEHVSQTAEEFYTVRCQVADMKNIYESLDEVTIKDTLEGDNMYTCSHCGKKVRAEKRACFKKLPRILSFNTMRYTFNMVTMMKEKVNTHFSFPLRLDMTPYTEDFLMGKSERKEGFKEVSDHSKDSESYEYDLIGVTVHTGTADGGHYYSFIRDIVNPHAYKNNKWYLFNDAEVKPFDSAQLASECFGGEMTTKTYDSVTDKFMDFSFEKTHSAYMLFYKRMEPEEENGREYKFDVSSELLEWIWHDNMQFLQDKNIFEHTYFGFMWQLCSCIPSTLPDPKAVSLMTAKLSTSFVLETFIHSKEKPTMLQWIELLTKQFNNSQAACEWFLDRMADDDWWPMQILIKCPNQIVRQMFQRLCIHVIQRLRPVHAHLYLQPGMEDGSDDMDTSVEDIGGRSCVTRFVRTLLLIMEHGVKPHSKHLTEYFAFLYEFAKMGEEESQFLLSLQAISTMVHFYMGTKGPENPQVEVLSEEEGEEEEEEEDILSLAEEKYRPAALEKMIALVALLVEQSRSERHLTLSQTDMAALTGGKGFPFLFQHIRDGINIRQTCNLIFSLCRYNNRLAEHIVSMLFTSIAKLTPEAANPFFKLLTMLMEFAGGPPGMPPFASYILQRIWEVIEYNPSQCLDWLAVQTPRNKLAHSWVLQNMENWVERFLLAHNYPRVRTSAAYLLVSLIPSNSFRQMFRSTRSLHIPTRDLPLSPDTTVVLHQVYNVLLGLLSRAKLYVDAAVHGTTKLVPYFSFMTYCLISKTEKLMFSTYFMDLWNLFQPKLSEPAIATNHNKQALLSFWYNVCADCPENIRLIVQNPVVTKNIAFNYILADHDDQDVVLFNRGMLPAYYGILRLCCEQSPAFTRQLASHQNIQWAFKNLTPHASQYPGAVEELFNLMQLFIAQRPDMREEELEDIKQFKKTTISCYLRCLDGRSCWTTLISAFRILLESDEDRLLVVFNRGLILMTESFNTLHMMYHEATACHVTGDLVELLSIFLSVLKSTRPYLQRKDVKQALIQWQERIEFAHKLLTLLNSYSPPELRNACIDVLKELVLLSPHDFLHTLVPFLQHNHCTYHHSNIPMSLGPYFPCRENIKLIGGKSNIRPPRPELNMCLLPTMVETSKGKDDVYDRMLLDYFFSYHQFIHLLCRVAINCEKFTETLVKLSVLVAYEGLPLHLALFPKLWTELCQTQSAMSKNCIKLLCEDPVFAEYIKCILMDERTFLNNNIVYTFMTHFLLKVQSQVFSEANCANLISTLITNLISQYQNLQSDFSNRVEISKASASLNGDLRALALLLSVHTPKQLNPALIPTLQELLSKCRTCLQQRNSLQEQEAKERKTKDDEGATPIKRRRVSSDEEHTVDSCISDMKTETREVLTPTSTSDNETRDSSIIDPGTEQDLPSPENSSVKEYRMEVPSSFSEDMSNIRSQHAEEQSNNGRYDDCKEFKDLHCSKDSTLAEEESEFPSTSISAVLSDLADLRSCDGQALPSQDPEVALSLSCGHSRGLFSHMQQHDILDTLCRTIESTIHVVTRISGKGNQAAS
Outline: (§1)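 Using Biotin-Ahx-Ub-VS at 0.5 µM final for 1 h, DUBs were labelled in HEK293T lysate (495 µg per sample) that had first been treated in triplicate with fragment at 200 µM or vehicle for 3 h. NeutrAvidin enrichment, LysC and trypsin digestion and diaPASEF LC-MS/MS followed. Spectronaut label-free quantities were global-median-normalised. Values are average log2 fragment/vehicle ratios by unpaired t-test, using proteins with ≥2 unique peptides.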

USP36 = molecular target: T1, USP36 (UniProt Q9P275)
T1 sequence (whole entry): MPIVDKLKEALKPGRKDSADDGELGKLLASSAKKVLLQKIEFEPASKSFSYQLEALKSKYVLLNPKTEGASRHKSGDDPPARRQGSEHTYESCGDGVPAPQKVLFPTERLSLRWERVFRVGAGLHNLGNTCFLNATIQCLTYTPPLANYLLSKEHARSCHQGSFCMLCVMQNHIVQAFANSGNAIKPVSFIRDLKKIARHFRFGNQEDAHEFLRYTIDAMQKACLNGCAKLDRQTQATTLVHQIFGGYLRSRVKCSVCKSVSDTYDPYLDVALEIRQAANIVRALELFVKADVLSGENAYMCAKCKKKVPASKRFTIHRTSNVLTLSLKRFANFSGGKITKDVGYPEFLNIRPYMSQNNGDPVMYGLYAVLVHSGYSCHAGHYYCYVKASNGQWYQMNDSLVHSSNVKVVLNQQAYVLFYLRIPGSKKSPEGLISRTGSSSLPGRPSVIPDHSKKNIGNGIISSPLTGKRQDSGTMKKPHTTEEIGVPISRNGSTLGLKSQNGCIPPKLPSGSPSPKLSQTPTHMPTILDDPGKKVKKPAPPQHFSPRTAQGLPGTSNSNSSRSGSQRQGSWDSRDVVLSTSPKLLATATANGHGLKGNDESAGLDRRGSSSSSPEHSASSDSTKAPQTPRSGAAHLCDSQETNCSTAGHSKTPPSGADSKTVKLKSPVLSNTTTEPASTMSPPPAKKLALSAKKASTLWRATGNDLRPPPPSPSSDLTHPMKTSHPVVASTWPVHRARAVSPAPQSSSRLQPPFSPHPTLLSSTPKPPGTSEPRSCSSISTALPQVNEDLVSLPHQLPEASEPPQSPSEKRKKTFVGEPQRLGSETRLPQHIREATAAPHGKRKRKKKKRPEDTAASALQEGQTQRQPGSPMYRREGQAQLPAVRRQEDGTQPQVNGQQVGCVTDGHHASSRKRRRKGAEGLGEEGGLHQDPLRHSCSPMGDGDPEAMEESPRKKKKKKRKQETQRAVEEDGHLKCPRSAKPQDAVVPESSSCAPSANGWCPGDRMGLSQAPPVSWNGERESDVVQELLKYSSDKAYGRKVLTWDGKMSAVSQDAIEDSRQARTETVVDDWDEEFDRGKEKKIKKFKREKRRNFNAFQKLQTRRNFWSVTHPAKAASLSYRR
Outline: as §1

USP38 = molecular target: T2, USP38 (UniProt Q8NB14)
T2 sequence (whole entry): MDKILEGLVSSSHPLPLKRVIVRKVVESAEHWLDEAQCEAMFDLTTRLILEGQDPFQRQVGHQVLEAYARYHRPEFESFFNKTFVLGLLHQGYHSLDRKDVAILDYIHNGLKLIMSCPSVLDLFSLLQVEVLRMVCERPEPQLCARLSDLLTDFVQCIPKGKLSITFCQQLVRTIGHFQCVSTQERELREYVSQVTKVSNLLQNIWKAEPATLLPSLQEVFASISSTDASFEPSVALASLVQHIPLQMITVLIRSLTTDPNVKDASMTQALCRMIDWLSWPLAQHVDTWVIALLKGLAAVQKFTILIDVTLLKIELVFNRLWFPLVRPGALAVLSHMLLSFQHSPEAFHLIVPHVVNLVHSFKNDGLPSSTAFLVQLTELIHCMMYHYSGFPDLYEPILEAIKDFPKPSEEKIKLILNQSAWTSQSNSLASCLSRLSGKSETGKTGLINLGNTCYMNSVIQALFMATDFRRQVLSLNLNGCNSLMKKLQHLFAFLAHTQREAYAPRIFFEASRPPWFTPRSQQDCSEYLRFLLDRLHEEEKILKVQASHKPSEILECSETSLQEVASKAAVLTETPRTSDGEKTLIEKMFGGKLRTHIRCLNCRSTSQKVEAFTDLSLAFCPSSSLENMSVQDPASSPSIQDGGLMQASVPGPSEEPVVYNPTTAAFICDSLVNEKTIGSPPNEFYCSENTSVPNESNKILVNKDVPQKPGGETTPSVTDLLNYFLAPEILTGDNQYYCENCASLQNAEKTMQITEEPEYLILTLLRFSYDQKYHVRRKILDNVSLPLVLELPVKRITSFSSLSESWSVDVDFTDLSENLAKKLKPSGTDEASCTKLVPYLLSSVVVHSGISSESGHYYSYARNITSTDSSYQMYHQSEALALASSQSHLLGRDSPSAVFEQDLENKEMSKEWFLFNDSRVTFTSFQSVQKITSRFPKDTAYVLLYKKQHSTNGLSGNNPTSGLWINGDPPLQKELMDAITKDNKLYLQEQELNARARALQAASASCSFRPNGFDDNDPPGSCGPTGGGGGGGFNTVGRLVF
Outline: as §1

USP39 = molecular target: T3, USP39 (UniProt Q53GS9)
T3 sequence (whole entry): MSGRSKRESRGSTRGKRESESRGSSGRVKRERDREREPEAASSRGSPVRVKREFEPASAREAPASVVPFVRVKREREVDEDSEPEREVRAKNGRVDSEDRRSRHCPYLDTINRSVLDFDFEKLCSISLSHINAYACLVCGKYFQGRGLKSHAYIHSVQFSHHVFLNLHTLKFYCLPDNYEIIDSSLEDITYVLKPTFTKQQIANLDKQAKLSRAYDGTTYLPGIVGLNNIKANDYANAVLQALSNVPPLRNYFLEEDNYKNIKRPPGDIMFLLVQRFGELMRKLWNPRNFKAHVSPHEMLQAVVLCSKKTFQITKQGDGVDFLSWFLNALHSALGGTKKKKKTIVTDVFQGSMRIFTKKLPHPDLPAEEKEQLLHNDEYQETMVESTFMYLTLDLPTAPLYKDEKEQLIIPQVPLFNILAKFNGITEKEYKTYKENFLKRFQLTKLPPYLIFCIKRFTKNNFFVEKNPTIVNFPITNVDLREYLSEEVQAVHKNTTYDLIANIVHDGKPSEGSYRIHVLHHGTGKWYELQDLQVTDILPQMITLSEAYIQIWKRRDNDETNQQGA
Outline: as §1

USP4 = molecular target: T4, USP4 (UniProt Q13107)
T4 sequence (whole entry): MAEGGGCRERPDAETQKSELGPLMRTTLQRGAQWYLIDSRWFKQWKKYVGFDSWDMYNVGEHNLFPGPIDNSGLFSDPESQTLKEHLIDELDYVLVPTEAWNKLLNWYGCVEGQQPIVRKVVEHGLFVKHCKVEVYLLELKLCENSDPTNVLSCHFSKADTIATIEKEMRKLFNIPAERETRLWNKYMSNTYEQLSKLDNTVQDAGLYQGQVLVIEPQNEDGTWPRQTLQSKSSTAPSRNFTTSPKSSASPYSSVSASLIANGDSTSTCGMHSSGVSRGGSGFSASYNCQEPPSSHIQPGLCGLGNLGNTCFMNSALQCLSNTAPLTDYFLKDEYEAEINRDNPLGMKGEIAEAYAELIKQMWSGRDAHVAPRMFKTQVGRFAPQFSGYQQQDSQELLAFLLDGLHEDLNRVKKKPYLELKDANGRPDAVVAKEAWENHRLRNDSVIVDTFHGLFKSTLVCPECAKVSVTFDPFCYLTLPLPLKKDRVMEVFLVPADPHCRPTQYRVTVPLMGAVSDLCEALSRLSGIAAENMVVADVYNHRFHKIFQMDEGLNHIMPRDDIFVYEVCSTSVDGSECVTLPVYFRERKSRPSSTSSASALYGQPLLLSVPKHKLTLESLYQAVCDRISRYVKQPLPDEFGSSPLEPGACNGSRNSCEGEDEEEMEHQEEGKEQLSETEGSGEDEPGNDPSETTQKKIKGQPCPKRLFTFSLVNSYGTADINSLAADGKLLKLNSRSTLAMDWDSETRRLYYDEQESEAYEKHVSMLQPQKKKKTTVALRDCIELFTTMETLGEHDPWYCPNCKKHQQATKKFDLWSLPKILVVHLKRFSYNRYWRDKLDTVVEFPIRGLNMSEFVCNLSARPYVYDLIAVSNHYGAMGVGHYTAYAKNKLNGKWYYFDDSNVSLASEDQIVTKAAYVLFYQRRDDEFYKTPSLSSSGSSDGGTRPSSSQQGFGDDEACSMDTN
Outline: as §1

Measured: log2 ratio of Biotin-Ahx-Ub-VS probe labelling

CC(c1ccccc1)N(C)C(=O)CCl (stereo not given)
inactive: USP34 -0.323 | USP36 -0.306 | USP38 -0.0902 | USP39 -0.413 | USP4 -0.289
